# Assay results: a collection of fitness landscapes (doi:10.1126/science.1257360)
# In all, about 140,000 sequences were measured (“enrichment ratio after two sorts for PhoP signalling”: median about 0, highest 2% from about 11 on). Many of the other results were omitted from the sample, so the highest values are more common in it than they were.
# B1: PhoQ; a variant is named by its letters at X, in order, P23837 (parent)
# chain: MKKLLRLFFPLSLRVRFLLATAAVVLVLSLAYGMVALIGYSVSFDKTTFRLLRGESNLFYTLAKWENNKLHVELPENIDKQSPTMTLIYDENGQLLWAQRDVPWLMKMIQPDWLKSNGFHEIEADVNDTSLLLSGDHSIQQQLQEVREDDDDAEMTHSVAVNVYPATSRMPKLTIVVVDTIPVELKSSYMVWSWFIYVLSANLLLVIPLLWVAAWWSLRPIEALAKEVRELEEHNRELLNPATTRELTSLVRNLNRLLKSERERYDKYRTTLTDLTHSLKTPLXXLQXXLRSLRSEKMSVSDAEPVMLEQISRISQQIGYYLHRASMRGGTLLSRELHPVAPLLDNLTSALNKVYQRKGVNISLDISPEISFVGEQNDFVEVMGNVLDNACKYCLEFVEISARQTDEHLYIVVEDDGPGIPLSKREVIFDRGQRVDTLRPGQGVGLAVAREITEQYEGKIVAGESMLGGARMEVIFGRQHSAPKDE
# Variants of: B1
# Assay: enrichment ratio after two sorts for PhoP signalling (ratio (wild type AVST 3.29)); higher = more functional
# Conditions: with PhoP (E. coli)
row,Variant,enrichment ratio
1,IEMK,≤ 0.25
2,EVHQ,≤ 0.25
3,TVSM,37.3
4,YTSM,1.02
5,SGSF,1.84
6,MMSM,7.2
7,TTSM,14.8
8,SPSM,≤ 0.25
9,TSSM,24.4
10,NVSM,≤ 0.25
11,SGSM,12.7
12,KSSM,≤ 0.25
13,KQSM,≤ 0.25
14,KQAV,≤ 0.25
15,DAHD,≤ 0.25
16,QSHT,≤ 0.25
17,PIQW,≤ 0.25
18,FMCI,≤ 0.25
19,MYGI,≤ 0.25
20,ICFI,≤ 0.25
21,VCSA,≤ 0.25
22,YCHV,≤ 0.25
23,HSSA,≤ 0.25
24,SMEV,≤ 0.25
25,GVPM,≤ 0.25

row,Variant,enrichment ratio
1,MVPM,≤ 0.25
2,GVAM,15.2
3,MVAM,39.4
4,GVTM,8.91
5,GVAK,11.7
6,NVAK,≤ 0.25
7,MVAK,5.7
8,MVWM,0.553
9,SAME,0.508
10,WCYN,≤ 0.25
11,KFKF,≤ 0.25
12,GTRF,≤ 0.25
13,LCNN,≤ 0.25
14,KSNL,≤ 0.25
15,FSNL,≤ 0.25
16,TSNL,12.5
17,TSNN,12.2
18,KSNN,≤ 0.25
19,LVAI,≤ 0.25
20,NFCN,≤ 0.25
21,VCAH,≤ 0.25
22,TCAE,≤ 0.25
23,TCAV,13.4
24,HVSV,≤ 0.25
25,KCEF,≤ 0.25

row,Variant,enrichment ratio
1,KCAH,≤ 0.25
2,KCAV,≤ 0.25
3,KCSV,≤ 0.25
4,TCAH,11.7
5,TCSV,17.7
6,TCEF,13.2
7,VEEF,≤ 0.25
8,SLYY,≤ 0.25
9,DQFN,≤ 0.25
10,RPHE,≤ 0.25
11,SDPC,≤ 0.25
12,FRSR,≤ 0.25
13,FCAS,≤ 0.25
14,TCGY,20.3
15,KCAS,≤ 0.25
16,TCNY,9.63
17,TCLT,4.19
18,TCVP,≤ 0.25
19,TCLS,7.88
20,KCSM,≤ 0.25
21,TCSM,18.9
22,VCSM,3.67
23,TCAS,12.2
24,TCLA,11.9
25,RVLR,≤ 0.25

row,Variant,enrichment ratio
1,ENDI,≤ 0.25
2,MVRF,≤ 0.25
3,HGLK,≤ 0.25
4,GGGP,≤ 0.25
5,KHVK,≤ 0.25
6,TCIT,≤ 0.25
7,HVSC,≤ 0.25
8,FCAN,≤ 0.25
9,TCLK,13.1
10,FCLK,1.84
11,KCLK,≤ 0.25
12,KCAN,≤ 0.25
13,TCAN,25.6
14,VCMT,≤ 0.25
15,KCSC,≤ 0.25
16,TCMT,14.5
17,TCSC,12.3
18,NFFS,≤ 0.25
19,FFPR,≤ 0.25
20,DMHV,≤ 0.25
21,ETAR,≤ 0.25
22,KLGR,≤ 0.25
23,TCDD,≤ 0.25
24,TCGD,20.3
25,KCAQ,≤ 0.25

row,Variant,enrichment ratio
1,FCSN,≤ 0.25
2,TCYD,≤ 0.25
3,TCTW,10.8
4,TCTQ,21.4
5,VCAQ,≤ 0.25
6,TCAQ,15.5
7,KCSN,≤ 0.25
8,LSTQ,≤ 0.25
9,TCSN,20
10,HFQA,≤ 0.25
11,FHFW,≤ 0.25
12,KCDC,≤ 0.25
13,TKEF,≤ 0.25
14,SVFR,0.428
15,SAGS,3.14
16,SRYF,≤ 0.25
17,IHVG,≤ 0.25
18,LNTP,≤ 0.25
19,NEMN,≤ 0.25
20,TALV,10.2
21,EMAS,≤ 0.25
22,ESQI,≤ 0.25
23,KCAK,≤ 0.25
24,KCSY,≤ 0.25
25,TCGF,12.5

row,Variant,enrichment ratio
1,VCAK,≤ 0.25
2,HVSY,≤ 0.25
3,TCSY,13.3
4,FCSA,≤ 0.25
5,VEGF,≤ 0.25
6,KCSA,≤ 0.25
7,TCAK,11.2
8,TCHF,8.33
9,TCSA,18.5
10,YCQN,≤ 0.25
11,DLMC,≤ 0.25
12,PANG,≤ 0.25
13,THES,≤ 0.25
14,THGV,1.56
15,PMKY,≤ 0.25
16,TLGR,≤ 0.25
17,GLIF,≤ 0.25
18,VECL,2.59
19,TCNS,16.1
20,TCWI,1.27
21,TCDS,1.7
22,ACGL,2.96
23,KCSL,≤ 0.25
24,FCSL,0.351
25,GQSL,≤ 0.25

row,Variant,enrichment ratio
1,TCCL,13.8
2,TCSL,16.4
3,ACSL,16.6
4,KCCL,≤ 0.25
5,IIGM,≤ 0.25
6,QKHF,≤ 0.25
7,LRCK,≤ 0.25
8,NVPP,≤ 0.25
9,APIR,≤ 0.25
10,AWVY,≤ 0.25
11,ELQD,≤ 0.25
12,SGPP,≤ 0.25
13,HHVH,≤ 0.25
14,TICC,2.66
15,KPAP,≤ 0.25
16,AQWF,≤ 0.25
17,TCVA,≤ 0.25
18,TCSK,13.7
19,TCAT,14.5
20,TCSR,5.34
21,TCDT,≤ 0.25
22,KCSS,≤ 0.25
23,TCYI,1.36
24,KCAY,≤ 0.25
25,TCAY,14.1

row,Variant,enrichment ratio
1,TCSS,15
2,FCSS,≤ 0.25
3,TCNT,7.62
4,LFWM,≤ 0.25
5,NNTR,≤ 0.25
6,IGVH,≤ 0.25
7,WSVN,≤ 0.25
8,HDQK,≤ 0.25
9,LDIL,≤ 0.25
10,MIIK,≤ 0.25
11,FCLC,7.16
12,TCNE,19.6
13,FCLN,3.94
14,TCHE,≤ 0.25
15,TCAG,12.5
16,TCLN,13.6
17,FCAG,≤ 0.25
18,TCIE,≤ 0.25
19,VCLC,2.94
20,KCAG,≤ 0.25
21,TCLC,23.4
22,VCLN,2.29
